Screening results deposited in PubChem by Broad Institute.
Only some compounds are listed: those with a hit (about 3.3% of all), similar ones and a draw of the others.
SIRT5 inh – sirtuin-5 (human) deacylase inhibition. 330,000 tested, 1.1% active. inhibition, % at 15 µM. AID 652115. Q9NXA8. Purified SirT5, succinyl-peptide AMC, trypsin-coupled fluorescence; in the data active = inhibition above about 15%
Target sequence (Q9NXA8 whole entry, looked up): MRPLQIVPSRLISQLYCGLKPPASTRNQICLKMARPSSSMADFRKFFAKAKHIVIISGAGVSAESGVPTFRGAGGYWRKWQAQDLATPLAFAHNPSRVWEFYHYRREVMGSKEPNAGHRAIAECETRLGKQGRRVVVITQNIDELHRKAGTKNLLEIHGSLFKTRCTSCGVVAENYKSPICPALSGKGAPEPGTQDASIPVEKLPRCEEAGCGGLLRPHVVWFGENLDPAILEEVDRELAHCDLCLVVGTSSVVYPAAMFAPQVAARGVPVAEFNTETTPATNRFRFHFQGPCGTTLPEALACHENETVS
CASP6 VEID inh – caspase-6 (human) enzyme inhibition | P55212 | purified caspase-6, Z-VEID-R110 cleavage fluorescence | inhibition, % at 12.5 µM | 350,000 tested, 0.53% active;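 active = mean inhibition across replicates at least about 35%, with every replicate also reaching that limit, limit read from the data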;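 also: 0% = median of neutral control wells and 100% = no fluorescence left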
Target sequence (P55212 24-179 limits assumed): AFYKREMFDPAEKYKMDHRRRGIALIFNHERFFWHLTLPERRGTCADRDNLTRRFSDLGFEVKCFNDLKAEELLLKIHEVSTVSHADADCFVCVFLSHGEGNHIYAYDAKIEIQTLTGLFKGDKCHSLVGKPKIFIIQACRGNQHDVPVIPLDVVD
Target sequence (P55212 194-293 limits assumed): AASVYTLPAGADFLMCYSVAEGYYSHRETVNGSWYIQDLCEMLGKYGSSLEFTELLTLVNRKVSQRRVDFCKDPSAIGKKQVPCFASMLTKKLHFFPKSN
GSIS activator – GLuc luminescence reporter in INS-1E cells, primary screen for activators of glucose-dependent secretion of insulin; INS-1E GLuc reporter insulin secretion, 2-3 h; activation, % at 16.6 µM; 370,000 tested, 0.61% active; AID 743287;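 active = lowest replicate activation of at least 40%, so every replicate reaches that level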;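 also: 0% = median of neutral control wells and 100% = median of IBMX positive control wells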
FGF22 binding – FGF22 (human) thermal shift binding. Q9HCT0. recombinant FGF22 thermal shift, SYPRO orange fluorescence; percent of sucrose octasulfate shift, DMSO zero. activity (Tm shift, normalised), % at 9.99 µM. 340,000 tested, 1.5% active. AID 651658;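 active = mean Tm shift, scaled 0 neutral to 100 positive control, at about 1.3% or above, every replicate too, limit read from the data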
ERAP1 inh – ERAP1 (human) enzyme inhibition. Q9NZ08. recombinant ERAP1, Leu-AMC fluorescence, 60 min. inhibition, % at 10.7 µM. 340,000 tested, 0.15% active. AID 652197;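 active = mean replicate inhibition of at least 30%, or all replicates individually reaching that 30% level; inactive = mean below 30% and not every replicate reaching it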;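 also: 0% = neutral control wells and 100% = L-leucinethiol positive control wells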
An asterisk follows results filed as active; . = not tested or not shown.

SMILES	SIRT5 inh	CASP6 VEID inh	GSIS activator	FGF22 binding	ERAP1 inh
C[C@@H]1CN([C@H](C)CO)C(=O)Cc2cc(NC(=O)Nc3ccc(F)cc3)ccc2O[C@H]1CN(C)Cc1ccc(C(F)(F)F)cc1	-0.9	1.6	-13.5	-0.1	-6.1
C[C@@H]1CN([C@H](C)CO)C(=O)c2cc(NS(=O)(=O)c3ccc(Cl)cc3)ccc2O[C@@H]1CN(C)Cc1ccc(-c2ccccc2)cc1	29.9*	-3.7	-13.9	0.8	1.1
CC1(C)Cc2ccccc2C(C(=O)c2ccccc2)=N1	-1.7	-2.9	-15.1	-0.3	-2.2
C[C@@H](NC(=O)C[C@H]1C[C@H]2c3cc(NC(=O)CC4CC4)ccc3O[C@H]2[C@H](CO)O1)c1ccccc1	-6.9	-0.8	3.2	-0.1	0.0
C[C@H](CO)N1C[C@H](C)[C@H](CN(C)S(=O)(=O)c2ccc(Cl)cc2)OCCCC[C@H](C)Oc2ccc(NC(=O)Nc3ccc4c(c3)OCO4)cc2C1=O	20.7*	0.3	18.0	0.0	-4.3
CN(C)CCCN(C(=O)c1ccc([N+](=O)[O-])s1)c1nc2cc3c(cc2s1)OCCO3	-1.0	83.9*	8.6	-0.1	-3.9
Cc1ccc(/C=C2/SC(=Nc3ccc(F)cc3)NC2=O)s1	0.9	.	19.0	0.1	81.5*
Cc1ccc(Nc2nc(N)c([N+](=O)[O-])c(NCCO)n2)cc1	-3.5	-1.5	7.3	0.0	0.5
CO[C@@H]1CN(C)C(=O)c2cc(NC(=O)c3cc(C)on3)ccc2OC[C@@H](C)N(CC2CC2)C[C@@H]1C	3.2	.	18.0	-0.2	.
Cc1cc(C(=O)CSc2nncs2)c(C)n1Cc1ccco1	-1.8	0.6	0.6	0.1	-0.5
CC(c1ccccc1)C1OCC(C[N+]2(C)CCCCC2)O1 (centres undefined)	-2.8	-9.0	4.1	0.1	14.6
CC(C)CNc1ncnc2[nH]ncc12	.	-0.4	29.8	43.6*	1.6
O=C(Nc1ccc(Cl)cc1)N[C@@H]1CC[C@H](CCn2cc(C3(O)CCCC3)nn2)O[C@@H]1CO	2.1	4.4	-5.4	0.9	1.4
CN(C)C(=O)C[C@@H]1C=C[C@@H](NC(=O)NC2CCCC2)[C@H](CO)O1	-4.9	-1.6	-9.8	0.0	3.8
COCCN(C(=O)/C=C/c1ccccc1)c1c(N)n(Cc2ccccc2)c(=O)[nH]c1=O	-5.2	3.2	12.7	43.2*	2.8
O=c1c2ccccc2sn1-c1ccccc1F	-13.6	2.5	85.8*	0.0	6.8
COCCN(C(=O)C1CCN(C(=O)c2ccccc2C)CC1)c1c(N)n(CC(C)C)c(=O)[nH]c1=O	-4.2	-2.2	9.7	0.4	90.7*
CCOc1ccc(NC(=O)CN(C)C(=O)c2cc(-c3ccncc3)nc3ccccc23)cc1OCC	-1.9	1.3	3.0	0.2	0.8
Cc1ccc(C(=O)N(C)CC(=O)Nc2ccc(Cl)c(C(F)(F)F)c2)cc1S(=O)(=O)N1CCCCC1	19.4*	-1.0	-15.2	0.2	-3.2
O=C(N[C@H]1C=C[C@H](CC(=O)N2CCOCC2)O[C@H]1CO)c1ccccn1	29.4*	2.5	7.7	-0.7	0.1
C[C@@H]1CN([C@H](C)CO)C(=O)c2cc(NC(=O)CCC(F)(F)F)ccc2O[C@@H](C)CCCCO[C@H]1CN(C)S(=O)(=O)c1cccs1	9.3	1.2	-16.7	-0.3	2.4
C[C@H]1CN([C@@H](C)CO)C(=O)Cc2cc(NC(=O)CCN3CCOCC3)ccc2O[C@@H]1CN(C)Cc1ccccc1	4.7	34.5	9.3	-0.7	2.0
CCOC(=O)[C@]12CCCC=C1N(Cc1ccccc1)C(=O)[C@H](CC(=O)NCC13CC4CC(CC(C4)C1)C3)C2	0.6	-2.1	-16.2	-0.6	.
C/C(=N/NC(=O)CSc1nc2ccccc2n1C)c1ccncc1	-4.6	-6.0	-4.7	43.2*	0.9
O=C(O)c1ccc2c(c1)ncn2C1CCCC1	20.7*	1.6	-4.9	0.3	-7.4
SMILES	SIRT5 inh	CASP6 VEID inh	GSIS activator	FGF22 binding	ERAP1 inh
COc1cc2c(cc1OC)-c1cc(Nc3ccccc3Br)nc(=O)n1CC2	-3.0	0.4	72.7*	0.1	-0.1
CC(NCc1cc(Br)ccc1OCC(=O)NCc1ccccc1)c1ccccc1 (centres undefined)	.	3.5	-26.3	0.2	-4.2
CCOc1ccc(C(=O)NC(=S)Nc2ccc(NC(=O)c3ccco3)cc2)cc1[N+](=O)[O-]	.	.	43.1*	.	.
CCN(CC)CCN(C(=O)c1ccc(S(=O)(=O)N2CCCC2)cc1)c1nc2cc(C)cc(C)c2s1	0.9	-5.2	40.5*	-0.1	4.6
O=C1c2c(O)cccc2Cc2cccc(O)c21	.	0.5	.	0.0	3.7
CO[C@H]1CN(C)C(=O)c2ccc(NS(=O)(=O)c3ccc(C)cc3)cc2OC[C@@H](C)N(C(=O)NC(C)C)C[C@@H]1C	.	.	-24.1	.	.
C[C@@H]1CN([C@@H](C)CO)C(=O)Cc2cc(NS(=O)(=O)c3cn(C)cn3)ccc2O[C@H]1CN(C)Cc1ccncc1	-4.3	-1.5	9.0	0.0	-10.2
CCCN1C[C@H](C)[C@@H](OC)CN(C)C(=O)c2cc(NC(=O)c3cccc(OC)c3)ccc2OC[C@@H]1C	.	.	-11.1	.	.
CCC(=O)Nc1ccc2c(c1)OC[C@H](C)N(C(=O)COC)C[C@@H](C)[C@@H](OC)CN(C)C2=O	-0.3	1.6	-1.0	-0.1	0.5
COc1cccc2c1OCC/C2=N\NC(=O)COc1ccc(C)cc1	-5.0	-0.2	-7.0	0.6	2.0
COc1ccc(S(=O)(=O)Nc2cccc3c2O[C@@H](CN(C)S(=O)(=O)c2c(C)noc2C)[C@H](C)CN([C@H](C)CO)C3=O)cc1	102.0*	0.8	11.0	-0.5	-0.6
C[C@H](CO)N1C[C@H](C)[C@@H](CN(C)CC2CC2)Oc2ccc(NC(=O)CCC(F)(F)F)cc2CC1=O	-5.0	-0.1	16.3	-0.1	-0.4
COc1ccc(S(=O)(=O)Nc2ccc3c(c2)C(=O)N([C@@H](C)CO)C[C@@H](C)[C@@H](CN(C)S(=O)(=O)c2cccs2)OCCCC[C@H](C)O3)cc1	23.4*	0.5	11.0	-0.5	4.4
C/C(=N\NC(=O)CC1N=C(Cc2ccccc2)NNC1=O)c1ccc(Cl)cc1Cl (centres undefined)	.	.	142.3*	.	.
CC(C)C#Cc1cnc2c(c1)C(=O)N([C@@H](C)CO)C[C@@H](C)[C@@H](CN(C)C(=O)Nc1ccccc1F)O2	-2.0	0.1	4.8	-0.1	1.6
COc1ccc(-c2cc(C(=O)N3CCN(c4cccc(C)c4C)CC3)c3ccccc3n2)cc1OC	21.1*	-1.0	4.0	.	4.0
CCn1cc(-c2ccnc3cc(C(=O)O)nn23)c(C)n1	-13.9	1.2	13.7	43.2*	6.7
C[C@]12CC[C@H](OC(=O)CCC(=O)O)CC1=CCC1C2CC[C@@]2(C)C1CC[C@@H]2N (some centres undefined)	.	2.3	.	43.5*	-1.5
O=[N+]([O-])c1ccc(Nc2nc(NC3CCCCC3)nc(N3CCCC3)n2)cc1	9.3	-7.5	7.5	43.7*	-0.4
COc1cccc(-c2ccc([C@H]3[C@H](CO)N4C(=O)CN(C(=O)C5CCCCC5)C[C@@H]34)cc2)c1	-1.0	.	10.3	.	.
C[C@@H]1CCCCO[C@@H](CN(C)C(=O)NC2CCCCC2)[C@H](C)CN([C@H](C)CO)C(=O)c2cc(NC(=O)Nc3ccc4c(c3)OCO4)ccc2O1	6.9	1.3	-15.9	-0.8	-1.2
NC(=O)NC(=O)COC(=O)CC12CC3CC(CC(C3)C1)C2	5.2	13.1	-8.1	43.7*	3.1
O=[N+]([O-])c1ccc(Nc2nc(N/N=C/c3cccc(F)c3)nc(N3CCCC3)n2)cc1	-2.9	0.2	8.7	0.1	-2.5
